According to PubChem BioAssay (EPA / NIEHS):
Results filed as inconclusive are left out. Calls of active or inactive are those of the source. How the source made its calls, unless noted: active means hit-call score of the fitted dose curve at least 0.9, where 1 is the maximum; inactive means score below 0.9.

Tests used:
[1] = target: Nuclear respiratory factor 1 (Homo sapiens) (UniProt Q16656); experiment: ATG_NRF1_CIS: Attagene CIS-FACTORIAL HepG2 Assay for human Nuclear Respiratory Factor 1 (NRF1) Orphan Gene (AID 2282987); conditions: HepG2 NRF1 cis-element reporter, Attagene multiplex; actives raise or lower the signal
Nuclear respiratory factor 1 (Homo sapiens), sequence (Q16656 whole entry, looked up): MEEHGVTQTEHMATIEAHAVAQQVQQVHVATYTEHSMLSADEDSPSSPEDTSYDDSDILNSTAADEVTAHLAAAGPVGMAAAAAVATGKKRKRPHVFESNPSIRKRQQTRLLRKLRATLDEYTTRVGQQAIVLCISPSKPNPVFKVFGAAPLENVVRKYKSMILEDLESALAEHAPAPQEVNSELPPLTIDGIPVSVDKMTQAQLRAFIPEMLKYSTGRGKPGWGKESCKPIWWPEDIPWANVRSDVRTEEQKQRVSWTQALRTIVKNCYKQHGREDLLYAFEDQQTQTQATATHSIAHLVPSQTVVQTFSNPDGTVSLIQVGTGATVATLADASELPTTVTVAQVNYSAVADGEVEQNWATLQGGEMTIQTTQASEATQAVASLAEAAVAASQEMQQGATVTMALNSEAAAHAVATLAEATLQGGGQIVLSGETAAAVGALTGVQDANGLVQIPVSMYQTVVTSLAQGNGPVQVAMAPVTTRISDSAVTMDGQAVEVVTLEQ
Outline: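 HepG2 cells transiently transfected with multiple reporter transcription units under cis-regulatory promoter control, so endogenous transcription-factor activity is read. After 24 h compound exposure, reporter mRNA quantified by RT-PCR, fluorescent labelling, HpaI digestion and capillary electrophoresis; bidirectional fitting versus DMSO.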

[2] = ATG_NFI_CIS: Attagene CIS-FACTORIAL HepG2 Assay for human Nuclear Factor I (NFI) (AID 2282989); conditions: HepG2 cis-regulatory reporter, NFI response element transcription; actives raise or lower the signal
Outline: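 HepG2 cells transiently transfected with cis-element-driven multiplexed reporter transcription units, dosed for 24 h. Reporter mRNA quantified by RT-PCR, fluorescent labelling, HpaI digestion and capillary electrophoresis; bidirectional fit versus DMSO baseline.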

[3] = target: Myc proto-oncogene protein (Homo sapiens) (UniProt P01106); experiment: ATG_Myc_CIS: Attagene CIS-FACTORIAL HepG2 Assay for human Myelocytomatosis (Myc) Proto-Oncogene Transcription Factor (AID 2282990); conditions: HepG2, Attagene cis-reporter transcription factor activity; actives raise or lower the signal
Myc proto-oncogene protein (Homo sapiens), sequence (P01106 whole entry, looked up, the tested form may be a part): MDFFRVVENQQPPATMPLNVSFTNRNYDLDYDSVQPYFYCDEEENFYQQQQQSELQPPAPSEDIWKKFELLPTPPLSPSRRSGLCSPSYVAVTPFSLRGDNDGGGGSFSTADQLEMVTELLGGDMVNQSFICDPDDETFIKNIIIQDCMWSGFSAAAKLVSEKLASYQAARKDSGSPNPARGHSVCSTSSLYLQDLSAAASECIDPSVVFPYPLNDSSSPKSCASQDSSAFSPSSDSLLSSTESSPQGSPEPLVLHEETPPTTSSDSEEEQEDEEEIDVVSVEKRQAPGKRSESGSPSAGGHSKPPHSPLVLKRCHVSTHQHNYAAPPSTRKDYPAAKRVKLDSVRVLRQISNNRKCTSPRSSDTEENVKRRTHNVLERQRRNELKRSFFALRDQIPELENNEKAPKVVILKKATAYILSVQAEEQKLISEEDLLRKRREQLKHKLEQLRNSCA
Outline: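 Fluorescence intensity of reporter-specific cDNA fragments, separated by capillary electrophoresis, gives the signal. Transfected HepG2 cells carrying cis-promoter reporter constructs are incubated with compound for 24 h; DMSO serves as baseline.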

[4] = ATG_NF_kB_CIS: Attagene CIS-FACTORIAL HepG2 Assay for human Nuclear Factor Kappa B (NF-kB) (AID 2282991); conditions: HepG2 Attagene cis-factorial NF-kB reporter mRNA; actives raise or lower the signal
Outline: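 HepG2 cells transiently transfected with multiplexed cis-element reporter units measuring endogenous transcription factor activity; reporter mRNA read 24 h after dosing by RT-PCR, fluorescent labelling, HpaI digestion and capillary electrophoresis. Bidirectional fit against DMSO baseline.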

[5] = ATG_NRF2_ARE_CIS: Attagene CIS-FACTORIAL HepG2 Assay for human Nuclear Factor Erythroid 2 Related Factor 2 (NFR2) response to Antioxidant Response Elements (ARE) (AID 2282992); conditions: HepG2 Attagene ARE/NRF2 reporter, transcription factor activity; actives raise or lower the signal;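 on AC50: reporter mRNA level measured by RT-PCR and capillary electrophoresis fluorescence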
Outline: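 Cis-factorial assay: transfected HepG2 reporter library, 24 h dosing, mRNA readout via RT-PCR/CE; DMSO-referenced bidirectional analysis.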

[6] = ATG_Oct_MLP_CIS: Attagene CIS-FACTORIAL HepG2 Assay for human Octamer-Binding Transcription Factor (Oct) (AID 2282993); conditions: HepG2 Attagene cis-factorial Oct reporter, mRNA; actives raise or lower the signal
Outline: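 HepG2 cells transiently transfected with cis-promoter-driven multiplexed reporter transcription units, dosed for 24 h. Reporter mRNA quantified by RT-PCR, fluorescent labelling, HpaI digestion and capillary electrophoresis; bidirectional fits versus DMSO baseline.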

[7] = target: Cellular tumor antigen p53 (Homo sapiens) (UniProt P04637); experiment: ATG_p53_CIS: Attagene CIS-FACTORIAL HepG2 Assay for human p53 Transcription Factor (AID 2282994); conditions: HepG2 p53 cis-element reporter, Attagene mRNA; actives raise or lower the signal
Cellular tumor antigen p53 (Homo sapiens), sequence (P04637 whole entry, looked up): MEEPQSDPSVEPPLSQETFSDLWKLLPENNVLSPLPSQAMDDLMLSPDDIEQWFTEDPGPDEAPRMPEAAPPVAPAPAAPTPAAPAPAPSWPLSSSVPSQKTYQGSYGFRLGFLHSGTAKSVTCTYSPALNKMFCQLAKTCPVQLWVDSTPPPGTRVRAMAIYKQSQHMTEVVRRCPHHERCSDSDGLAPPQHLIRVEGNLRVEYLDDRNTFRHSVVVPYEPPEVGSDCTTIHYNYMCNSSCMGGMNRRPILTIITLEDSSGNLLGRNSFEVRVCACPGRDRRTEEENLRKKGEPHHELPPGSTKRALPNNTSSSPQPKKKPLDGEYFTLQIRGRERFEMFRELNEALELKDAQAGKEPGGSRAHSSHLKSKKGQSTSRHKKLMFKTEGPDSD
Outline: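 Using HepG2 hepatoma cells carrying cis-acting multiplexed reporters, mRNA induction is detected after a 24 h exposure. Gain- and loss-of-signal responses are fitted relative to DMSO-treated cells.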

[8] = BSK_3C_TissueFactor: BioMAP Diversity Plus: 3C Assay for Tissue Factor Biomarker Activity (AID 2282997); conditions: BioMAP 3C HUVEC, tissue factor biomarker readout; actives raise or lower the signal
Outline: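 Values derive from bidirectional curve fitting against DMSO of Tissue Factor ELISA signals, taken 24 h after dosing primary human umbilical vein endothelial cells.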

[9] = BSK_3C_uPAR: BioMAP Diversity Plus: 3C Assay for Urokinase-type plasminogen activator receptor (uPAR) Biomarker Activity (AID 2282998); conditions: BioMAP 3C HUVEC, uPAR biomarker ELISA; actives raise or lower the signal
Outline: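 Human umbilical vein endothelial primary cells were exposed to test chemical for 24 h. Cell-surface uPAR was then quantified by ELISA, and responses were fitted bidirectionally against DMSO as negative control and baseline.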

[10] = BSK_3C_VCAM1: BioMAP Diversity Plus: 3C Assay for Vascular cell adhesion molecule 1 (VCAM1) Biomarker Activity (AID 2282999); conditions: BioMAP 3C HUVEC, VCAM1 ELISA, cytokine-stimulated; actives raise or lower the signal
Outline: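 Human umbilical vein endothelial cells (3C system), biomarker read by ELISA 24 h after dosing; bidirectional fit against DMSO baseline. Cytotoxicity tracked by SRB total-protein staining in parallel cultures at biomarker time.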

[11] = BSK_4H_Eotaxin3: BioMAP Diversity Plus: 4H Assay for Eotaxin 3 Biomarker Activity (AID 2283000); conditions: primary human endothelial cells (HUVEC); actives raise or lower the signal
Outline: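 Endothelial primary cells (human umbilical vein) exposed to compound for 24 h. ELISA detection of Eotaxin-3.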

[12] = target: human Peroxisome Proliferator-activated Receptor alpha (PPARa), PPARA (gene 5465) (UniProt Q07869); experiment: ATG_PPARa_TRANS: Attagene TRANS-FACTORIAL HepG2 Assay for human Peroxisome Proliferator-activated Receptor alpha (PPARa) (AID 2283001; active means hit-call score of the fitted dose curve at least 0.9, where 1 is the maximum)
human Peroxisome Proliferator-activated Receptor alpha (PPARa), PPARA (gene 5465), sequence (Q07869 whole entry, looked up, the tested form may be a part): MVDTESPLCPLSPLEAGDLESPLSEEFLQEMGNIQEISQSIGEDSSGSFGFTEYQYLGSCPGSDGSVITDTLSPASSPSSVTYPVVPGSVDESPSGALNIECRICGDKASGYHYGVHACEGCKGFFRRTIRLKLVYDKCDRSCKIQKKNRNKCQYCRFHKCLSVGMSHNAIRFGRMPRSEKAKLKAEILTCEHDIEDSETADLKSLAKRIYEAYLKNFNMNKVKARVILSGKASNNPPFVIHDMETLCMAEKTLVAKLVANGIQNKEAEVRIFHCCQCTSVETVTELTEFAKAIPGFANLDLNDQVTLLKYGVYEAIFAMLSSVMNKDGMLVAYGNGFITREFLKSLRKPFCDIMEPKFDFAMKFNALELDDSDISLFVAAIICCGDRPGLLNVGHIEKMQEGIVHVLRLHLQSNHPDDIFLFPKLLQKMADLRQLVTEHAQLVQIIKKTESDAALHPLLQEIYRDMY
Outline: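 HepG2 cells transiently transfected with multiplexed GAL4-UAS reporters driven by exogenous chimeric NR-Gal4 proteins; reporter mRNA measured after 24 h dosing. Read-out by RT-PCR, 6-FAM labelling, HpaI digestion and capillary electrophoresis; gain of signal versus DMSO.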

[13] = read-out: Intercellular Adhesion Molecule 1 (ICAM1), ICAM1 (gene 3383); experiment: BSK_3C_ICAM1: BioMAP Diversity Plus: 3C Assay for Intercellular Adhesion Molecule 1 (ICAM1) Biomarker Activity (AID 2283003); conditions: primary human endothelial cells (HUVEC); actives raise or lower the signal
Outline: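 ICAM-1 levels measured by ELISA after HUVEC cultures in the 3C system had been dosed for 24 h. Gain or loss of signal relative to DMSO was fitted in both directions.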

[14] = BSK_3C_Proliferation: Cell Proliferation Assessment in the BioMAP Diversity Plus: 3C Assay (AID 2283006); conditions: primary human endothelial cells (HUVEC);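 on AC50: potency may reflect either rise or fall in cell number versus DMSO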
Outline: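 Read-out is total protein by SRB absorbance at 560 nm, taken as a proxy for relative cell number. Primary human umbilical vein endothelium cultured below confluence was dosed for 48 h, TCA-fixed and SRB-stained; curves were fitted bidirectionally versus DMSO.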

[15] = target: Peroxisome proliferator-activated receptor gamma (Homo sapiens) (UniProt P37231); experiment: ATG_PPARg_TRANS: Attagene TRANS-FACTORIAL HepG2 Assay for human Peroxisome Proliferator-activated Receptor-gamma (PPARg) (AID 2283007; active means hit-call score of the fitted dose curve at least 0.9, where 1 is the maximum)
Peroxisome proliferator-activated receptor gamma (Homo sapiens), sequence (P37231 whole entry, looked up, the tested form may be a part): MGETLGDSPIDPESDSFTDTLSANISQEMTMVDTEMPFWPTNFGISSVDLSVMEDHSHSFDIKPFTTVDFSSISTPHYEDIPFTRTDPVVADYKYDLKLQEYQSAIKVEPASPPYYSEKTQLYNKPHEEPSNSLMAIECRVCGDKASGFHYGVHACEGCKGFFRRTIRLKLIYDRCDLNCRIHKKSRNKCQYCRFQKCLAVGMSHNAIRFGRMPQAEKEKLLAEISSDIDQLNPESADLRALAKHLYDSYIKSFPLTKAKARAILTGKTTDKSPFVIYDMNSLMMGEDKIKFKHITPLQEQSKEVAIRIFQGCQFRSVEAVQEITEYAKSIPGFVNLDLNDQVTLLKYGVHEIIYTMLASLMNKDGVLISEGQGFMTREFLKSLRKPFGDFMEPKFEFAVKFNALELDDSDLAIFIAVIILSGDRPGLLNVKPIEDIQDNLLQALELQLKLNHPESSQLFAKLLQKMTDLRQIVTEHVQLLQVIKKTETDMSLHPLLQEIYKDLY
Outline: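 HepG2 cells transiently transfected with multiplexed GAL4-UAS reporter units and exogenous chimeric NR-Gal4 proteins; reporter mRNA quantified after 24 h compound exposure by RT-PCR, fluorescent labelling, HpaI digestion and capillary electrophoresis; gain-of-signal fitted versus DMSO baseline.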

[16] = target: Nuclear receptor subfamily 1 group I member 2 (Homo sapiens) (UniProt O75469); experiment: ATG_PXR_TRANS: Attagene TRANS-FACTORIAL HepG2 Assay for human Pregnane X Receptor (PXR) (AID 2283008; active means hit-call score of the fitted dose curve at least 0.9, where 1 is the maximum)
Nuclear receptor subfamily 1 group I member 2 (Homo sapiens), sequence (O75469 whole entry, looked up, the tested form may be a part): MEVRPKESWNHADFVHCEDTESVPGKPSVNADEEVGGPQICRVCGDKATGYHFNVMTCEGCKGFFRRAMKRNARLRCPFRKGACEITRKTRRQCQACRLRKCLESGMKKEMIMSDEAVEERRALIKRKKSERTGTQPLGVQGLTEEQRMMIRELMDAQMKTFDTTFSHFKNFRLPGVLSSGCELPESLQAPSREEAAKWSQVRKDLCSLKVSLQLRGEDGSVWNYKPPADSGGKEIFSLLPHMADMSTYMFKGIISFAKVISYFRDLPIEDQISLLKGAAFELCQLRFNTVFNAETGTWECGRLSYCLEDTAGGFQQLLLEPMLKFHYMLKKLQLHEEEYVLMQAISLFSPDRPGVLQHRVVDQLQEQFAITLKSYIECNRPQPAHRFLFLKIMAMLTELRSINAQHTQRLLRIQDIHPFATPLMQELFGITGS
Outline: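 Fluorescence intensity of FAM-labelled, HpaI-digested reporter amplicons, separated by capillary electrophoresis, quantifies induction. HepG2 cells with PXR-Gal4 trans-reporter system were exposed 24 h; DMSO defines baseline.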

[17] = target: human Peroxisome Proliferator-activated Receptor delta (PPARd), PPARD (gene 5467) (UniProt Q03181); experiment: ATG_PPARd_TRANS: Attagene TRANS-FACTORIAL HepG2 Assay for human Peroxisome Proliferator-activated Receptor delta (PPARd) (AID 2283002; active means hit-call score of the fitted dose curve at least 0.9, where 1 is the maximum)
human Peroxisome Proliferator-activated Receptor delta (PPARd), PPARD (gene 5467), sequence (Q03181 whole entry, looked up, the tested form may be a part): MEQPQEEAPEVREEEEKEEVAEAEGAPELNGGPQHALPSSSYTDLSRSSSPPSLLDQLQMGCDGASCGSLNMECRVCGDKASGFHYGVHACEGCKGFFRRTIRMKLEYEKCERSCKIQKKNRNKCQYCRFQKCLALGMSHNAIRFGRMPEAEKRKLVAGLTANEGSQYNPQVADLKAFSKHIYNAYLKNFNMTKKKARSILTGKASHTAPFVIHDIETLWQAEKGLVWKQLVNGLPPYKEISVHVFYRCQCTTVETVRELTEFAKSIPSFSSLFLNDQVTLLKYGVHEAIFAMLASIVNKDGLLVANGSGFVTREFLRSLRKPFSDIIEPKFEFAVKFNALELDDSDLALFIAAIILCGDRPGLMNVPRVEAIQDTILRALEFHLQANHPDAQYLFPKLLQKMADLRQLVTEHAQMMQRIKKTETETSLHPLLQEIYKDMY
Outline: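 Fluorescence from capillary electrophoresis of labelled RT-PCR reporter fragments gives the signal; DMSO sets baseline. Cells: HepG2 transiently carrying GAL4-UAS reporter units plus chimeric nuclear receptor-Gal4 proteins, exposed to chemicals for 24 h.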

[18] = target: human Retinoic Acid Receptor beta (RARb), RARB (gene 5915) (UniProt P10826); experiment: ATG_RARb_TRANS: Attagene TRANS-FACTORIAL HepG2 Assay for human Retinoic Acid Receptor beta (AID 2283004; active means hit-call score of the fitted dose curve at least 0.9, where 1 is the maximum)
human Retinoic Acid Receptor beta (RARb), RARB (gene 5915), sequence (P10826 whole entry, looked up, the tested form may be a part): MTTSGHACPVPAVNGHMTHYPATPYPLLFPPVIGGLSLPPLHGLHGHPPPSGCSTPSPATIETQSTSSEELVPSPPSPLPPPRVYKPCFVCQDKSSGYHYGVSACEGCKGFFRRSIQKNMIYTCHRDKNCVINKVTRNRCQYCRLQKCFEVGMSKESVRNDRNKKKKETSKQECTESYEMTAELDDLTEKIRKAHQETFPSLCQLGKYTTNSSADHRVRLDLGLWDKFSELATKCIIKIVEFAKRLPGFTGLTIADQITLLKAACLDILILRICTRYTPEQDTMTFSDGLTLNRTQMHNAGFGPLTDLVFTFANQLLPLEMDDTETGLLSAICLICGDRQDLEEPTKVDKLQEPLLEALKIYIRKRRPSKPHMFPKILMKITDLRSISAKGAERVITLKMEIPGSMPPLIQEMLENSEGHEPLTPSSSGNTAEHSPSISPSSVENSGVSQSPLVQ
Outline: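 HepG2, transient MRTU transfection, NR–Gal4 chimera, 24 h treatment; RT-PCR plus CE fluorescence detection of reporter mRNA; gain of signal vs DMSO.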

[19] = target: human Retinoic Acid Receptor gamma (RARg), RARG (gene 5916) (UniProt P13631); experiment: ATG_RARg_TRANS: Attagene TRANS-FACTORIAL HepG2 Assay for human Retinoic Acid Receptor gamma (RARg) (AID 2283009; active means hit-call score of the fitted dose curve at least 0.9, where 1 is the maximum)
human Retinoic Acid Receptor gamma (RARg), RARG (gene 5916), sequence (P13631 whole entry, looked up): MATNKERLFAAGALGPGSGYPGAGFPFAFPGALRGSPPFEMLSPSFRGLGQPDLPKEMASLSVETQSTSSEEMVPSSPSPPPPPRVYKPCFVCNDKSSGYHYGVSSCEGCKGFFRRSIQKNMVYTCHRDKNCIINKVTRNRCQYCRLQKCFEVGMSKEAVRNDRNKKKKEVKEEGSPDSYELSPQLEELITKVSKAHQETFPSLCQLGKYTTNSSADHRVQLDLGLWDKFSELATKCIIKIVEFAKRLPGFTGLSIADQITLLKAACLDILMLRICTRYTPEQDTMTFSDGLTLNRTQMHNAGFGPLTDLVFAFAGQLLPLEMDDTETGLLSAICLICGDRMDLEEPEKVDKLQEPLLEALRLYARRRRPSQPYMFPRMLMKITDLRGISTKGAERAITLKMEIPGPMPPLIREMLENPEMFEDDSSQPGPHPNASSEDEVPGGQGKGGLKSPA
Outline: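 Transient transfection of HepG2 with multi-reporter constructs, then 24 h chemical treatment. Total RNA isolated, reverse-transcribed, PCR-amplified, fluorescently labelled and resolved by capillary electrophoresis; activity scored as mRNA induction versus DMSO.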

[20] = target: Retinoic acid receptor alpha (Homo sapiens) (UniProt P10276); experiment: ATG_RARa_TRANS: Attagene TRANS-FACTORIAL HepG2 Assay for human Retinoic Acid Receptor alpha (RARa) (AID 2283005; active means hit-call score of the fitted dose curve at least 0.9, where 1 is the maximum)
Retinoic acid receptor alpha (Homo sapiens), sequence (P10276 whole entry, looked up, the tested form may be a part): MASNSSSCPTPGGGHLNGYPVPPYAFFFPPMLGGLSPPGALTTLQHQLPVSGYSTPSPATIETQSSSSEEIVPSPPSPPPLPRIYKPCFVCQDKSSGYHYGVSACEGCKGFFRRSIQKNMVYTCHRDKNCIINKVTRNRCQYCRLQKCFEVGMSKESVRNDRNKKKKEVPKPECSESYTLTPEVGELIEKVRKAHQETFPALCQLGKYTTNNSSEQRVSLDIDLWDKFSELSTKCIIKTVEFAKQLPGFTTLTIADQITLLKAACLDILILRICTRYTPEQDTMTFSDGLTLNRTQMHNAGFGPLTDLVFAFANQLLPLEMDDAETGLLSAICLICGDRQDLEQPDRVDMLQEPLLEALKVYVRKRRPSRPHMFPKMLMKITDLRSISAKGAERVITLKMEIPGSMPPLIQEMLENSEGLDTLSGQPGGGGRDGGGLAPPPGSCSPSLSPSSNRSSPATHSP
Outline: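 HepG2 transiently transfected with multiplex GAL4-UAS reporter units including a human RARa–GAL4 chimera; 24 h compound exposure. Reporter mRNA quantified by RT-PCR, 6-FAM labeling and capillary electrophoresis; gain of signal versus DMSO.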

Measured: AC50

O=C(O)CCC(F)(F)C(F)(F)C(F)(F)C(F)(F)C(F)(F)C(F)(F)C(F)(F)F
active: [5] 94.9 µM | [7] 204 µM | [15] 150 µM
not listed: [17] | [18] | [19] | [20]
inactive: all other assays above

CSc1ccc(O)cc1C
not listed: [8] | [9] | [10] | [11] | [13] | [14] | [20]
inactive: all other assays above

C=C(C)CCCC
not listed: [8] | [9] | [10] | [11] | [13] | [14] | [15]
inactive: all other assays above

O=C=NCc1cccc(CN=C=O)c1
not listed: [12] | [15] | [18] | [19] | [20]
inactive: all other assays above

CCN(CC)c1ccc(N=Nc2ccccc2)cc1
active: [1] 35.4 µM | [5] 3.86 µM | [9] 20 µM | [10] 20 µM | [11] 13 µM | [14] 12 µM | [15] 4.67 µM | [16] 4.22 µM
not listed: [17] | [18] | [20]
inactive: all other assays above

OCC(O)CC(F)(F)C(F)(F)C(F)(F)C(F)(F)F (stereo not given)
not listed: [17] | [18] | [19] | [20]
inactive: all other assays above
